Experimental data taken from the supplement of paper PMC10338343.
± gives the standard deviation.

How the values were obtained:
[1] = system: MILI (PIWIL2) piRISC loaded with L1MC piRNA (26 nt); assay: pre-steady-state target cleavage rate (min^-1); guide: L1MC piRNA 5'p-UAACUAAAUACUAUGCAAGCUGUAGG; higher = faster piRNA-guided slicing of the target; conditions: auxiliary factor: 500 nM mouse GTSF1
Procedure, shortened: (§1)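 Cleave-'n-Seq: a transcribed, DNA-blocked target RNA library (0.1 nM) was mixed with 1 nM active affinity-purified piRISC carrying one synthetic guide, with or without 500 nM GTSF1 partner protein, in HEPES–potassium acetate buffer at 33 °C for 0–8 or 0–960 min. Uncleaved targets were sequenced and normalised to depth and to weakly complementary targets. Three trials were pooled, and k3 was capped at 0.0001 min^-1. The pre-steady-state cleavage rate came from a burst-and-steady-state fit.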

[2] = system: EfPiwi piRISC loaded with L1MC piRNA (26 nt); assay: pre-steady-state target cleavage rate (min^-1); auxiliary factor: 500 nM Ephydatia muelleri Gtsf1; guide: L1MC piRNA 5'p-UAACUAAAUACUAUGCAAGCUGUAGG; MIWI and MILI are mouse PIWI proteins and EfPiwi is from a freshwater sponge; tags in brackets are library labels; higher = faster piRNA-guided slicing of the target
Procedure, shortened: as §1

Sequence | pre-steady-state target cleavage rate [1] | pre-steady-state target cleavage rate [2]
UCCUGGAACAGCAUGCAUAGUAUUUAGAUA | 0.188 ± 0.022 | 0.00441 ± 0.0022
UCCUGGAUCAGCUUGCAUACUAUUUAGUAA | 0.0386 ± 0.0077 | 0.00398 ± 0.0023
UCCUCGUACAGCUUGCAUAGUAUUUUCAAA | 0.0759 ± 0.02 | 0.0038 ± 0.0029
UCCUGGAUCAGCUUGCAUAGUUUUUAGAUA | 0.0159 ± 0.0066 | 0.00428 ± 0.0026
UCCUGGAACAGCUUGCAUAGUAUUUUCAAA | 0.0774 ± 0.018 | 0.00233 ± 0.0023
UCCUGGAUCAGCUUCCAUAGUAUUUAGUAA | 0.0353 ± 0.0094 | 0.00347 ± 0.0017
UCCUGGUUGUGCUUGCAUAGUAUUUAGAAA | 0.0381 ± 0.013 | 0.00415 ± 0.0022
UCCUCCAUGAGCUUGCAUAGUAUUUAGAAA | 0.0637 ± 0.016 | 0.00475 ± 0.0019
UCCUGCUACAGCUUGCAUAGUAUUUGUUA | 0.124 ± 0.028 | 0.00505 ± 0.002
UCCUCCAUGAGCUUGCAUAGUAUUUACAAA | 0.0266 ± 0.0095 | 0.00312 ± 0.0024
UCCUGGAUGAGCUUGCAUAAUAUUUAGUUA | 0.266 ± 0.035 | 0.00543 ± 0.0021
UCCUGGAUGAGCUUGCAUAGUAUUAAGAUA | 0.00532 ± 0.0045 | 0.00505 ± 0.003
UCCUGGAACAGCUUCCAUAGUAUUUAGUUA | 0.0612 ± 0.017 | 0.00225 ± 0.0021
UCCUGCUACAGCUUGCUAUAGUAUUUAGUUA | 0.05 ± 0.017 | 0.0075 ± 0.002
UCCUCCUACUGCUUGCAUAGUAUUUACAAA | 0.0424 ± 0.011 | 0.0028 ± 0.0021
UCCUGCUACAGCUUGCAUAGUAUUUACAAA | 0.153 ± 0.039 | 0.00255 ± 0.0022
UCCUGGAACACCUUGCAUAGUAUUUAGAUA | 0.183 ± 0.043 | 0.0026 ± 0.0026
UCCUCGAACAGCUUGCAUAGUAUUUUCAAA | 0.102 ± 0.021 | 0.00321 ± 0.0022
UCCUGCUACAGCUUGCAUAGUAUUUUGAUA | 0.142 ± 0.037 | 0.00307 ± 0.0023
UCCUGGUACAGCUUGCUUAGUAUUUAGAUA | 0.122 ± 0.024 | 0.00305 ± 0.0025
UCCUGGAACAGCUUGGAUAGUUUUUAGUUA | 0.0453 ± 0.0097 | 0.00298 ± 0.0022

Sequence | pre-steady-state target cleavage rate [1] | pre-steady-state target cleavage rate [2]
UCCUCCAACAGCUUCCAUAGUAUUUAGUUA | 0.0545 ± 0.017 | 0.00439 ± 0.0021
UCCUCCUACAGCUUCCAUAGUAUUUAGUAA | 0.0254 ± 0.011 | 0.0037 ± 0.0018
UCCUGCUACAGCUUGCAUAGUUUUUAGUAA | 0.0393 ± 0.011 | 0.00424 ± 0.0013
UCCUGGAUCAGCUUCCAUAGUAUUUAGUUA | 0.0318 ± 0.0085 | 0.00321 ± 0.0017
UCCUGGUACAGCUUCGAUAGUAUUUAGUUA |  | 0.00411 ± 0.0026
UCCUGGAUGUCGAACGAUAGUAUUUAGGUA |  | < 0.0001
UCCUCCUACAGCUUGCAUAGUAAUUUCAAA |  | 0.00321 ± 0.0026
UCCUCCUACAGCUUGCAUAGUAUUUGUUA | 0.203 ± 0.04 | 0.00561 ± 0.0026
UCCUGGAUCAGCUUCGAUAGUAUUUAGUUA |  | 0.00503 ± 0.0041
UCCUGCUUGAGCUUGCAUAGUAUUUUCAAA | 0.0372 ± 0.013 | 0.00207 ± 0.0018
UCCUCCUAGUGCUUGCAUAGUAUUUAGAAA | 0.0113 ± 0.0046 | 0.00361 ± 0.0021
UCCUGGUACAGCUAGCAUAGUAUUUAGAAA | 0.0357 ± 0.013 | 0.00319 ± 0.0022
UCCUGGAUCAGCUUGCAUAGUAUUUAUGUUA |  | 0.0559 ± 0.02
UCCUCCUACAGCUGUGCAUAGUAUUUAGUUA |  | 0.0425 ± 0.015
UCCUGGUACAGCUUGCAUAGUAUUAAGAUA |  | 0.0058 ± 0.0028
UCCUGGAUGAGCUUGCAUAGUUUUUAGAAA |  | 0.00315 ± 0.0019
UCCUGGUUCAGCUUGCAUAGUAUUUAGAUA |  | 0.00378 ± 0.002
UCCUGGAUGUCGUUGGUUAGUAUUUAGUUA |  | < 0.0001
UCCUCCUACAGCUUGCAUAGGAUUUAGUUA |  | 0.0113 ± 0.0028
UCCUCCUAGAGCUUGCAUAGUAUUUUGUUA | 0.251 ± 0.029 | 0.006 ± 0.0024
UCCUGGUACUGCUUGCAUAGUAUUUAGAAA | 0.0143 ± 0.0067 | 0.00409 ± 0.0019

Sequence | pre-steady-state target cleavage rate [1] | pre-steady-state target cleavage rate [2]
UCCUGGUUCAGCUUGCUUAGUAUUUAGUUA |  | 0.0145 ± 0.0054
UCCUGGAUGUGCUUGCAUAGUAUUGAGUUA | 0.0612 ± 0.019 | 0.00273 ± 0.0022
UCCUCCUACUGCUUGCAUAGUAAUUAGUUA |  | 0.0119 ± 0.0043
UCCUCCUACAGCUUGCAUAGUAUUUAGGUA | 0.152 ± 0.045 | 0.00476 ± 0.0017
UCCUGCUACAGCUUGCAUACUAUUAAGUUA | 0.0719 ± 0.018 | 0.00453 ± 0.0019
UCCUGCUACAGCUUGCAUAGUAAUUACAAA | 0.0901 ± 0.029 | 0.00259 ± 0.0018
UCCUGGAACAGCUUGCAUAGUAUAUAGAAA | 0.0917 ± 0.026 | 0.00685 ± 0.0044
UCCUGGAACUGCUUGCAUAGUAUUUAGAUA | 0.123 ± 0.023 | 0.00297 ± 0.002
UCCUGGAUGUCGAACGUUAGUAUUAAGUAA |  | < 0.0001
UCCUGCUUCAGCUUGCAUAGUAUUUACAAA | 0.212 ± 0.047 | 0.00462 ± 0.0025
UCCUCCUACAGCUUCCAUAGUAUAUAGUUA |  | 0.00246 ± 0.0022
UCCUGGAUGAGCUUGCUUAGUAUUAAGUUA | 0.128 ± 0.021 | 0.00314 ± 0.0031
UCCUGGAUGUCCUUGCAUAGUAUUUAGGUUA | 0.0768 ± 0.019 | 0.00393 ± 0.0033
UCCUCCUACAGCUUGCAUAGUAUUAUCAAA | 0.0973 ± 0.021 | 0.00273 ± 0.0027
UCCUGGUACAGCUUCGAUAGUAUUUACAAA |  | 0.00595 ± 0.0049
UCCUGGAACAGCUUGCAUACUAUUUAGUAA | 0.0934 ± 0.025 | 0.00398 ± 0.0022
UCCUGGAUGUCGAACCAUAGUAUUUGUUA |  | < 0.0001
UCCUGGAUGUCGAACGUAUGUUAUUUAGUUA |  | < 0.0001
UCCUGGAUGAGUUUGCAUAGUAUUUAGUUA |  | 0.0219 ± 0.006
